Experimental data reported in paper PMC5540273 (PLoS ONE, 2017).
Values joined by “and” are separate entries in the source; they are usually repeats but may differ in a detail not shown here. Equal values may be shown once. Read-outs that look alike come from different tables or passages of the source.

Tests used:
FLT3 = conditions: concentration: 1 μM, replicates: in singlicate; n = 1
FLT4 = conditions: n = 1
FRK = conditions: concentration: 1 μM, replicates: in singlicate; n = 1
FYN = conditions: n = 1
GAK = conditions: n = 1
GCN2(Kin.Dom.2,S808G) = tested on: T1, GCN2(Kin.Dom.2,S808G); conditions: n = 1
T1 construct: gene EIF2AK4

GRK1 = conditions: concentration: 1 μM, replicates: in singlicate; n = 1
GRK2 = tested on: T2, GRK2; conditions: concentration: 1 μM, replicates: in singlicate; n = 1
T2 construct: gene ADRBK1

GRK3 = tested on: T3, GRK3; conditions: n = 1
T3 construct: gene ADRBK2

GRK4 = conditions: n = 1
[1] = concentration: 1 μM, replicates: in singlicate
[2] = concentration: 1 μM,replicates: in singlicate, 1 µM
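Note: KINOMEscan kinase panel screen.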

SMILES | %Inh (FLT3) [%] | %Inh (FLT4; [1]) [%] | %Inh (FRK) [%] | %Inh (FYN; [1]) [%] | %Inh (GAK; [1]) [%] | %Inh (GCN2(Kin.Dom.2,S808G); [1]) [%] | %Inh (GRK1) [%] | %Inh (GRK2) [%] | %Inh (GRK3; [1]) [%] | %Inh (GRK4; [1]) [%] | %Inh (FLT4; [2]) | %Inh (FYN; [2]) | %Inh (GAK; [2]) | %Inh (GCN2(Kin.Dom.2,S808G); [2]) | %Inh (GRK3; [2]) | %Inh (GRK4; [2])
COc1cccc(NC(=O)NC2CCN(c3ccnc(Nc4ccc(F)cc4)n3)C2)c1 (stereo not drawn) [GSK1379721] | 3 | 0 | 0 | 25 | 3 | 0 | 0 | 0 | 18 | 0 | – | – | – | – | – | –
Cl.NC(=O)c1cccc(Nc2nccc(Nc3ccc(Oc4cccc(Cl)c4)c(Cl)c3)n2)c1 [GW659008] | 54 | 0 | 24 | 59 | 43 | 11 | 0 | 0 | 18 | 15 | – | – | – | – | – | –
Fc1cc(Cl)ccc1Nc1ccnc2cc(I)ccc12 [GW551191] | 0 | 3 | 20 | 25 | 82 | 5 | 0 | 0 | 32 | 4 | – | – | – | – | – | –
COc1ccc2nc(-c3cccc(C)n3)nc(Nc3ccncc3)c2c1 [GSK204919] | 0 | 5 | 9 | 13 | 8 | 0 | 0 | 0 | 43 | 0 | – | – | – | – | – | –
Nc1nc(-c2nccs2)c(-c2ccnc3ccccc23)s1 [GW693542] | 2 | 0 | 0 | 17 | 45 | 17 | 0 | 0 | 39 | 21 | – | – | – | – | – | –
O=C(Nc1n[nH]c2nc(-c3nccs3)c(Br)cc12)C1CCCC1 [SB-742609] | 44 | 19 | 24 | 23 | 2 | 5 | 0 | 0 | 66 | 11 | – | – | – | – | – | –
C[C@@H]1CCCCN1c1cc(-c2ccc3c(N)n[nH]c3c2)nc(N)n1 [GSK2258759] | 0 | 0 | 5 | 19 | 14 | 0 | 0 | 0 | 0 | 0 | – | – | – | – | – | –
COc1ccccc1CNC(=O)c1cc(C(=O)c2ccccc2C)c[nH]1 [GSK364507] | 0 | 5 | 0 | 42 | 15 | 9 | 0 | 0 | 37 | 0 | – | – | – | – | – | –
COc1cc2ncn(-c3cc(OCC4CCCO4)c(C(N)=O)s3)c2cc1OC (stereo not drawn) [GSK204607] | 0 | 36 | 17 | 33 | 53 | 0 | 0 | 0 | 16 | 0 | – | – | – | – | – | –
O=C(Nc1n[nH]c2nc(-c3nccs3)c(Br)cc12)C1CC1 [SB-742251] | 88 | 8 | 2 | 3 | 0 | 0 | 1 | 0 | 27 | 0 | – | – | – | – | – | –
Cl.O=C(Nc1cccc(-c2nn3ncccc3c2-c2ccnc(Nc3cccnc3)n2)c1)c1c(F)cccc1F [GSK312879] | 0 | 9 | 15 | 21 | 8 | 0 | 20 | 0 | 27 | 0 | – | – | – | – | – | –
CCn1c(-c2cccnc2O)nc2cnccc21 [SB-736715] | 23 | 0 | 0 | 0 | 0 | 8 | 0 | 0 | 21 | 19 | – | – | – | – | – | –
CS(=O)(=O)c1ccc(-c2nc3n(c2-c2ccncc2)CCC3)cc1 [SKF-105942] | 0 | 0 | 16 | 12 | 7 | 9 | 7 | 0 | 24 | 23 | – | – | – | – | – | –
CCn1c(-c2ccccn2)nc2cnccc21 [SB-736398] | 2 | 0 | 17 | 0 | 9 | 10 | 1 | 5 | 78 | 1 | – | – | – | – | – | –
CC(C)(C)c1ccc(C(=O)Nc2cn3cc(Cl)ccc3n2)cc1 | 70 | 0 | 12 | 99.3 | 0 | 36 | 10 | 0 | 0 | 0 | – | – | – | – | – | –
Cc1csc(-c2nc(Nc3ccncc3)c3ccccc3n2)n1 [GW869640] | 39 | 6 | 4 | 24 | 21 | 13 | 27 | 0 | 0 | 29 | – | – | – | – | – | –
Fc1cc(Cl)ccc1Nc1ccnc2cc(-c3ccc(CN4CCCCC4)o3)ccc12 [GW560116] | 0 | 0 | 4 | 18 | 35 | 0 | 0 | 0 | 18 | 0 | – | – | – | – | – | –
COc1ccc(Nc2nccc(-c3cccc(NC(=O)c4cc5cc(F)ccc5[nH]4)c3)n2)cc1 [GSK1229782] | 39 | 0 | 40 | 31 | 49 | 4 | 0 | 0 | 45 | 0 | – | – | – | – | – | –

SMILES | %Inh (FLT3) [%] | %Inh (FLT4; [1]) [%] | %Inh (FRK) [%] | %Inh (FYN; [1]) [%] | %Inh (GAK; [1]) [%] | %Inh (GCN2(Kin.Dom.2,S808G); [1]) [%] | %Inh (GRK1) [%] | %Inh (GRK2) [%] | %Inh (GRK3; [1]) [%] | %Inh (GRK4; [1]) [%] | %Inh (FLT4; [2]) | %Inh (FYN; [2]) | %Inh (GAK; [2]) | %Inh (GCN2(Kin.Dom.2,S808G); [2]) | %Inh (GRK3; [2]) | %Inh (GRK4; [2])
Cn1ccc2ncnc(Oc3cccc(C(=O)Nc4ccccc4)c3)c21 | 17 | 0 | 27 | 8 | 0 | 14 | 0 | 0 | 8 | 3 | – | – | – | – | – | –
COC(=O)c1c(-c2ccccc2)c2cc(C(=O)O)ccc2c(=O)n1Cc1ccccc1 | 0 | 0 | 48 | 0 | 0 | 10 | 0 | 0 | 3 | 23 | – | – | – | – | – | –
O=C(O)COc1ncnc2cc(-c3ccc4[nH]ncc4c3)sc12 | 2 | 2 | 100 | 100 | 4 | 0 | 3 | 20 | 23 | 0 | – | – | – | – | – | –
Cc1cc(N2Cc3ccccc3C2)nc(Nc2ccc(S(=O)(=O)N3CCOCC3)cc2)n1.Cl [GSK1669917] | 0 | 3 | 11 | 0 | 0 | 0 | 0 | 0 | 0 | 0 | – | – | – | – | – | –
COc1cc(Nc2nccc(N3CCC(NC(=O)Nc4cc(C)ccc4C)C3)n2)cc(OC)c1OC (stereo not drawn) [GSK1379762] | 36 | 14 | 8 | 0 | 28 | 3 | 0 | 0 | 10 | 20 | – | – | – | – | – | –
CSc1nn2c(=O)cc(N3CCOCC3)nc2n1Cc1cccc(C(F)(F)F)c1C [GSK2363608] | 0 | – | 0 | – | – | – | 0 | 0 | – | – | 18% and 0% | 46% and 15% | 100% and 0% | 0% and 3% | 0% and 20% | 0% and 8%
Cc1cc(NCC(c2ccccc2)c2ccccc2)nc(NCc2ccc(C(F)(F)F)cc2)n1 [GW497681] | 0 | 0 | 0 | 0 | 0 | 0 | 0 | 0 | 22 | 0 | – | – | – | – | – | –
Cc1cccc(-c2nc(Nc3ccc4[nH]ncc4c3)c3ccccc3n2)n1 [GW857175] | 13 | 6 | 3 | 0 | 0 | 5 | 3 | 40 | 0 | 10 | – | – | – | – | – | –
O=C(Nc1n[nH]c2cc(-c3cccc(F)c3F)ccc12)C1CC1 [SB-733894] | 0 | 0 | 0 | 0 | 6 | 0 | 44 | 0 | 0 | 0 | – | – | – | – | – | –
CC(C)(C)c1ccc(C(=O)Nc2cn3cc(-c4cccnc4)ccc3n2)cc1 | 65 | 16 | 23 | 0 | 18 | 21 | 41 | 0 | 0 | 0 | – | – | – | – | – | –
Cn1ccc2ncnc(Oc3ccc(Nc4nc5ccccc5[nH]4)cc3)c21 | 0 | 0 | 0 | 0 | 0 | 0 | 4 | 0 | 0 | 9 | – | – | – | – | – | –
Cc1cccc(-c2nc(Nc3cccc(C(N)=O)c3)c3ccccc3n2)n1 [GW876019] | 0 | 10 | 16 | 0 | 0 | 0 | 14 | 0 | 0 | 0 | – | – | – | – | – | –
Cc1cccc(-c2nc(C)cc(Nc3ccncc3)n2)n1 [GSK257997] | 5 | 13 | 0 | 36 | 0 | 0 | 0 | 0 | 0 | 0 | – | – | – | – | – | –
CS(=O)(=O)c1ccc(-c2c(-c3ncn[nH]3)sc(N3CCOCC3)c2C#N)cc1 | 0 | 0 | 8 | 0 | 0 | 11 | 25 | 26 | 26 | 0 | – | – | – | – | – | –
O=S(=O)(c1ccc(-c2ccnc3[nH]ccc23)cc1)N1CCCC1 [GSK846226] | 0 | 0 | 0 | 25 | 28 | 0 | 0 | 0 | 0 | 0 | – | – | – | – | – | –
COc1cc2nccc(Nc3ccc(NC(=O)c4ccc(C)cc4)c(O)c3)c2cc1OC.Cl [GW440132] | 0 | 0 | 25 | 17 | 11 | 0 | 0 | 0 | 29 | 0 | – | – | – | – | – | –
COc1ccc(C2=C(Nc3cccc(C(=O)O)c3)C(=O)NC2=O)cc1 [SB-390765] | 23 | 15 | 0 | 0 | 8 | 0 | 30 | 0 | 50 | 14 | – | – | – | – | – | –
CCCc1ccc(S(=O)(=O)NC2CCN(c3ccnc(Nc4ccc(F)cc4)n3)C2)cc1 (stereo not drawn) [GSK1379715] | 0 | 0 | 8 | 0 | 10 | 0 | 100 | 0 | 33 | 0 | – | – | – | – | – | –
